Calls of active or inactive are those of the source. No stated cut-off is given here; in the data, active means fold change permeability below about 0.7 or above about 1.3; inactive means in between.
Test: modulators of brain endothelial barrier permeability, primary screen, cell-based, FITC-avidin fluorescence, HTS (AID 1963498); further: test concentration not given here
Settings: actives lie on both sides
In the case of `NC(=NCCC[C@H](N)C(=O)O)N[N+](=O)[O-]`, the fold change permeability is reported as 1 (inactive). With `COc1ccc(OC)c(C(O)C(C)N)c1` (stereo unspecified) the fold change permeability was 0.8 (inactive). With `NNC(=O)c1ccc(O)cc1` the fold change permeability was 0.8 (inactive). In the case of `COc1ccc2[nH]cc(CCN)c2c1`, the fold change permeability is reported as 0.8 (inactive). In the case of `CCCN1CCC[C@H](c2cccc(O)c2)C1`, the fold change permeability is reported as 1 (inactive). For `N[C@@H](Cn1oc(=O)[nH]c1=O)C(=O)O`, the fold change permeability was 1.1 (inactive). With `COc1ccc2[nH]c3c(c2c1)CCNC3` the fold change permeability was 1 (inactive). In the case of `CC(N)c1cccc(Cl)c1Cl` (stereo unspecified), the fold change permeability is reported as 1.1 (inactive). With `NC(=O)CI` the fold change permeability was 1.2 (inactive). For `NCCc1c[nH]c2ccc(C(N)=O)cc12`, the fold change permeability was 1 (inactive). With `CC(=O)[C@H]1CCC2C3CC[C@H]4C[C@H](O)CC[C@]4(C)C3CC[C@@]21C` (stereo partly specified) the fold change permeability was 0.9 (inactive). With `NC(=O)COc1c(F)cc(SCCNS(=O)(=O)c2ccccc2)cc1F` the fold change permeability was 0.9 (inactive). With `Cc1ncc(CNC(=O)N(CCCl)N=O)c(N)n1` the fold change permeability was 0.9 (inactive). With `CC(CCc1ccccc1)NC(C)C(O)c1ccc(O)cc1` (stereo unspecified) the fold change permeability was 0.8 (inactive). In the case of `O=[N+]([O-])c1cc(O)c(O)c([N+](=O)[O-])c1`, the fold change permeability is reported as 1 (inactive). For `N=C(N)c1ccc(CS(=O)(=O)F)cc1`, the fold change permeability was 1.2 (inactive). With `O=C(O)CC[N+](=O)[O-]` the fold change permeability was 0.9 (inactive). In the case of `c1ccc2c(c1)[I+]c1ccccc1-2`, the fold change permeability is reported as 1.7 (active). With `NC(CCP(=O)(O)O)C(=O)O` (stereo unspecified) the fold change permeability was 1 (inactive). With `Clc1ccc(C(c2ccc(Cl)cc2)n2cc[n+](CC(OCc3ccc(Cl)cc3Cl)c3ccc(Cl)cc3Cl)c2)cc1` (stereo unspecified) the fold change permeability was 1.3 (active). For `O=C(O)[C@@H]1CCN1`, the fold change permeability was 1 (inactive). In the case of `CC(C)[C@H]1CN[C@H](C(=O)O)[C@H]1CC(=O)O`, the fold change permeability is reported as 1.1 (inactive). For `C[C@@H]1[C@@H]2Cc3ccc(O)cc3[C@@]1(C)CCN2CC1CC1`, the fold change permeability was 1.3 (active). For `c1ccc2sc(C3(N4CCCCC4)CCCCC3)cc2c1`, the fold change permeability was 1 (inactive). For `Cc1cc([C@@H]2CCCN2C)on1`, the fold change permeability was 1.1 (inactive). For `NCCCP(=O)(O)O`, the fold change permeability was 1.3 (active). With `CC(C)NP(=O)(NC(C)C)OP(=O)(NC(C)C)NC(C)C` the fold change permeability was 1.1 (inactive). In the case of `C[N+](C)(C)CCOC(=O)CBr`, the fold change permeability is reported as 1 (inactive). With `C=CCN1CC[C@]23c4c5ccc(O)c4O[C@H]2C(=O)CC[C@@]3(O)[C@H]1C5` the fold change permeability was 1 (inactive). With `OCc1cnc[nH]1` the fold change permeability was 1.1 (inactive). In the case of `C[N+](C)(C)CC#CCN1CCCC1=O`, the fold change permeability is reported as 1 (inactive). For `NCCc1ccc(O)cc1`, the fold change permeability was 0.7 (active). For `CC(=O)NBr`, the fold change permeability was 1 (inactive). In the case of `CC[C@@]1(O)C(=O)OCc2c1cc1n(c2=O)Cc2cc3ccccc3nc2-1`, the fold change permeability is reported as 1.4 (active). For `Cc1c2ccncc2c(C)c2c1[nH]c1ccccc12`, the fold change permeability was 1.2 (inactive). For `O=P1(N(CCCl)CCCl)NCCCO1` (stereo unspecified), the fold change permeability was 1 (inactive).

Reference: PubChem BioAssay
